Assay outcomes from PubChem BioAssay.
HCV inhibitor: qHTS Assay for Inhibitors of Hepatitis C Virus (HCV); Potency, µM (series often up to 41.8 µM), for inactives: at the top dose activity change, negative = inhibition, hits mostly inhibitors; 340,000 tested, 3.4% active; Huh7.5.1 HCVcc-Cre infection, luciferase reporter, 44 h; AID 651820, 2012; further: on the % scale 0 is the no-effect control and ±100 the full control effect
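Cells (1,000/well) were plated 4 h before compound, then infected with HCVcc-Cre virus (~0.5 moi). After 44 h further culture, infection was read as luciferase luminescence following a 15 min substrate incubation at room temperature.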
Pf growth 96h: Primary qHTS for delayed death inhibitors of the malarial parasite plastid, 96 hour incubation | AID 504834, 2011 | P. falciparum luciferase reporter growth, 96 h | 320,000 tested, 6.9% active | Potency, µM (top dose mostly 28.7 µM), without a hit: top-dose activity change, negative = inhibition, usual class: inhibitors; further: on the % scale 0 is the no-effect control and ±100 the full control effect
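Parasite growth measured via integrated firefly luciferase reporter in P. falciparum. Infected erythrocytes at 2% hematocrit, 0.05% parasitemia final were treated 96 hours at 37 C under 5% CO2, and luminescence was read.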
Pf growth 48h: Primary qHTS for delayed death inhibitors of the malarial parasite plastid, 48 hour incubation; P. falciparum luciferase growth in erythrocytes, 48 h; Potency, µM (top dose mostly 28.7 µM), for inactives: at the top dose activity change, negative = inhibition, hits mostly inhibitors; 310,000 tested, 5.9% active; AID 504832, 2011; further: on the % scale 0 is the no-effect control and ±100 the full control effect
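First compound was added to culture medium, then infected red cells at 0.1% parasitemia and 2% hematocrit (final). After incubation at 37 C under 5% CO2, luciferase detection reagent was dispensed and light output recorded.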
Vaccinia Venus: qHTS for Stage-Specific Inhibitors of Vaccinia Orthopoxvirus: Venus Reporter Primary qHTS; Potency, µM (highest dose often 36.5 µM), inactives show at the highest dose activity change, negative = inhibition, usual class: inhibitors; 330,000 tested, 0.46% active; AID 720580, 2013; Vaccinia virus Venus reporter expression, fluorescence; calls by dose curve; tested in A549 cells; further: on the % scale 0 is the no-effect control and ±100 the full control effect; nearly all actives have a fitted effect of over 30% in size
NS1 function inh: qHTS Assay for Inhibitors of Influenza NS1 Protein Function | Potency, µM (series often up to 46.1 µM), for inactives: top-dose activity, positive = more growth | 270,000 tested, 0.4% active; calls by dose curve; further: actives are rising curves; nearly all actives have a fitted effect of over 50% in size
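In this qHTS, NS1 from influenza A is expressed in budding yeast, where it slows growth. Cells are switched from glucose to 2% galactose medium (pH 6.0, -URA), treated with compound, and growth recovery is read at OD600.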
VACV mCherry inh: qHTS for Stage-Specific Inhibitors of Vaccinia Orthopoxvirus: mCherry Reporter Primary qHTS. Vaccinia virus mCherry reporter infection, fluorescence. Potency, µM (highest dose often 36.5 µM), for inactives: at the top dose activity change, negative = inhibition, actives largely listed as inhibitors. 310,000 tested, 0.63% active. AID 720579, 2013; calls by dose curve; tested in A549 cells; further: on the % scale 0 is the no-effect control and ±100 the full control effect; nearly all actives have a fitted effect of over 35% in size
* marks the source's active call; other numbers are inactive results; i = inactive; ? = inconclusive; / = not tested or not shown; [ ] = another dose, or the depositor's remark. A selection: hits, their analogues and other compounds. The true share with any hit is near 11%. Unless noted, the call rests on the fitted dose curve; in most records, active means well fitted inhibition curve with a large enough effect; inconclusive means small, poorly fitted or top-dose-only effect, or another doubt; inactive means no such curve, though single readings can be large or run the other way. Potency means the concentration at half of the fitted maximal effect.

SMILES	HCV inhibitor	Pf growth 96h	Pf growth 48h	Vaccinia Venus	NS1 function inh	VACV mCherry inh
CCOc1ccccc1NC(=O)c1nc(S(=O)(=O)Cc2cccc(C)c2)ncc1Cl	2.8µM*	-28%	25%	-25%	6%	-24%
CCC(C)Nc1nc(-c2ccccn2)nc2ccccc12 (stereo not given)	?	0.93µM*	/	/	-3%	/
CC(=O)N1c2ccc(Cl)cc2C2C=CCC2C1c1cccc2ccccc12 (stereo not given)	?	9%	13µM*	?	12%	?
COc1ccccc1N1CCN(C(=O)c2cc(-c3ccc(C)cc3)on2)CC1	?	/	15%	-14%	-73%	-15%
NC(=O)CC(NC(=O)c1ccccc1)c1ccc(N2CCN(c3ccccc3)CC2)c([N+](=O)[O-])c1 (stereo not given)	?	15µM*	-18%	?	21%	?
Cn1c(=O)c2c(nc(NCc3ccco3)n2C)n(C)c1=O	2%	/	8%	-5%	-9%	i
Cc1ccc2cc(CN(Cc3ccco3)C(=O)NC3CCCCC3)c(=O)[nH]c2c1C	?	-14%	12µM*	-8%	0%	-13%
C#CC(=O)N(c1ccc(OC)c(OC)c1)C(C(=O)NC1CCCC1)c1cccs1 (stereo not given)	0.32µM*	-9%	-12%	?	6%	?
CCOc1cc(CNCc2ccccc2)ccc1OCC(=O)NC1CCCCC1	2.5µM*	-44%	-5%	-20%	-6%	-5%
Cc1ccc(-c2csc(NC(=O)c3ccc(S(=O)(=O)N4CCc5ccccc54)cc3)n2)cc1	4.5µM*	13µM*	10µM*	-20%	7%	-13%
COc1cc(OC)c(OC)cc1CNC(=O)c1ccc(S(=O)(=O)N2CCCCC2)cc1	?	5.2µM*	9.3µM*	-16%	/	-18%
CCCOC(=O)c1ccc(Oc2coc3c(CN(CC)CC)c(O)ccc3c2=O)cc1	?	12µM*	?	-1%	-16%	-13%
O=S(Cc1ccc(Br)cc1)Cc1nnc(SCc2c(F)cccc2Cl)n1-c1ccccc1 (stereo not given)	?	?	?	-29%	-9%	-12%
Cc1ccc(C(=O)c2cc([N+](=O)[O-])ccc2N2CC(C)OC(C)C2)cc1 (stereo not given)	-20%	?	9.3µM*	/	-1%	/
O=C(c1ccc(F)cc1)C1CCN(CCn2c(=S)[nH]c3ccccc3c2=O)CC1	/	4.3µM*	3.8µM*	/	/	/
C#CCOCCOCCOCCNc1nc(N2CCN(C(=O)Cn3cc(CCCN=C(N)N)nn3)CC2)nc(N2CCN(C(=O)[C@H]([C@@H](C)CC)n3cc(CCC(=O)O)nn3)CC2)n1	5%	-15%	-11%	3%	-1%	i
Cc1cc(C)n(-c2ccc(C(=O)OCC(=O)Nc3cc(Cl)ccc3[N+](=O)[O-])cc2)n1	17%	35%	-1%	-14%	7%	-10%
Nc1ncnc2c1ncn2[C@@H]1O[C@H](CNCc2ccc(OCc3ccccc3)cc2)[C@@H](O)[C@H]1O	4µM*	/	/	-15%	/	i
COc1cc(CNc2ccc3[nH]c(=O)[nH]c3c2)cc(Cl)c1OCc1ccccc1F	/	/	/	-8%	/	?
Cc1ccccc1NC(=S)NC(NC(=O)c1ccco1)C(Cl)(Cl)Cl (stereo not given)	-1%	9.3µM*	?	-3%	6%	-7%
CC(=O)c1c(C)oc2c1C(=O)c1ccccc1C2=O	8.9µM*	-29%	?	-2%	-16%	-15%
COc1ccccc1CNC(=O)c1cc(-c2ccc(F)cc2C)n[nH]1	/	/	/	-6%	/	i
COc1ccc(S(=O)(=O)N2CCCCCC2)cc1NC(=O)CCCOc1ccccc1	13µM*	?	9.3µM*	/	/	/
COc1ccc(OC)c(NC(=O)c2cc(-c3cc(Cl)ccc3O)n[nH]2)c1	7.1µM*	8.3µM*	1.7µM*	/	5%	/
O=C(N/N=C/c1c[nH]c2ccccc12)c1ccncc1	-6%	12µM*	12%	-4%	-1%	-1%
SMILES	HCV inhibitor	Pf growth 96h	Pf growth 48h	Vaccinia Venus	NS1 function inh	VACV mCherry inh
Cc1cc(N/N=C/c2ccc3c(c2)OCO3)nc2ccccc12	?	4.7µM*	?	/	-3%	/
Cc1cc(CN2CCCC(C(=O)Nc3cccc(-n4cccn4)c3)C2)cc(C)c1O (stereo not given)	13µM*	33%	?	-4%[7.34 µM]	-9%	-11%[7.34 µM]
O=C(Nc1cccc(-n2cnnn2)c1)C1CCCN(Cc2cccc(C(F)(F)F)c2)C1 (stereo not given)	?	-24%	15µM*	-29%	9%	-29%
Cc1ccc(NC(=O)C2CCN(S(=O)(=O)c3cccs3)CC2)cc1	2%	?	?	-23%	/	-14%
CCOc1ccc(C(O)c2nccn2C)cc1 (stereo not given)	4%	/	54%	-4%	8%	-6%
Cc1nn(-c2ccccc2)c(C)c1CN(C)C(=O)c1ccc(S(=O)(=O)NCc2ccco2)cc1	14µM*	?	?	/	/	/
CC(=O)c1cccc(N(C(=O)c2ccco2)C(C(=O)NC2CCCC2)c2ccc(N3CCOCC3)cc2)c1 (stereo not given)	13%	17%	?	-12%	-4%	-1%
O=C(NNC(=S)NCc1ccccc1)c1cccnc1	13%	2.1µM*	?	/	10%	/
Cc1cc(C)n(-c2ccc(C(=O)N3CCN(S(=O)(=O)c4ccc(Cl)cc4)CC3)cc2)n1	1%	2.6µM*	10µM*	/	/	/
C/C=C/n1ccnc1CC(O)(c1ccccc1)c1ccc(C)cc1 (stereo not given)	-5%	/	/	-12%	/	-7%
O=C(NCC(=O)c1ccccc1)OCc1ccc([N+](=O)[O-])cc1	-10%	13µM*	-2%	-6%	10%	-7%
Cc1cc2cc(CNC(=O)c3ccc(Br)o3)ccc2n1C	-1%	9.3µM*	?	161%	-1%	52%
Cc1ccc(C)c(N2CCN(C(=O)c3ccc(CS(=O)(=O)c4ccc(Br)cc4)o3)CC2)c1	/	/	/	-7%	/	-3%
CC(Cc1ccccc1)NC(=O)c1ccc([N+](=O)[O-])cc1 (stereo not given)	1%	?	232%	-18%	-5%	-15%
CC1CCCN(CCOc2ccc3ccccc3c2Br)C1 (stereo not given)	11µM*	?	?	-23%	-7%	-23%
N#Cc1ccc(NC(=O)NN2CCCCCC2)cc1	?	/	/	-17%	/	-29%
C=CS(=O)(=O)c1sc(Cl)c(N2CCOCC2)c1[N+](=O)[O-]	?	-13%	-7%	?	-77%	?
O=c1[nH]c2ccccc2nc1NCc1ccccc1	-2%	4.7µM*	23%	-25%	-12%	i
